Test results reported in PubChem BioAssay AID1159580 (chemical genetic matrix, 2015).
Values joined by “and” are separate entries in the source; they are usually repeats but may differ in a detail not shown here. Equal entries are not always repeated. Screen size: about 5,500 compounds; about 2,000 (36%) were called active. Inconclusive results (about 18%) are left out. No stated cut-off is given here; in the data, active means normalized growth mostly below about 0.91 (no sharp cut-off); inconclusive means no clear call, values can overlap the other calls; inactive means mostly above about 0.92. This is one part of the list.

Assay: chemical genetic growth profiling, strain panel (AID 1159580);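 further: tested at 20 µM; growth read once vehicle control cultures reached saturation at 30 °C; 1 = growth at the plate median or of vehicle wells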
Conditions: S. cerevisiae deletion strains, growth OD

Measured: normalized growth

Cc1ccc(S(=O)(=O)NC(=O)NN2CC3CCCC3C2)cc1 (configuration not stated)
inactive: locus YAL013W, strain DEP1, stronger effect = lower value 1.01 | locus YAL021C, strain ccr4, stronger effect = lower value 0.996 | locus YAL026C, strain drs2, stronger effect = lower value 0.979 | locus YAL030W, strain snc1, stronger effect = lower value 0.982 | locus YBL061C, strain skt5, stronger effect = lower value 0.981 | locus YBR009C, strain hhf1, stronger effect = lower value 0.976 | locus YBR021W, strain FUR4, stronger effect = lower value 1.01 | locus YBR023C, strain chs3, stronger effect = lower value 0.973 | locus YBR171W, strain sec66, stronger effect = lower value 0.995 | locus YBR229C, strain ROT2, stronger effect = lower value 1.01 | locus YBR231C, strain swc5, stronger effect = lower value 0.984 | locus YBR279W, strain paf1, stronger effect = lower value 0.987 | locus YCL011C, strain gbp2, stronger effect = lower value 0.961 | locus YCL016C, strain dcc1, stronger effect = lower value 0.98 | locus YCL029C, strain bik1, stronger effect = lower value 1.01 | locus YCL069W, strain vba3, stronger effect = lower value 0.993 | locus YCR088W, strain abp1, stronger effect = lower value 0.972 | locus YDL005C, strain med2, stronger effect = lower value 0.98 | locus YDL035C, strain GPR1, stronger effect = lower value 0.946 | locus YDL040C, strain nat1, stronger effect = lower value 0.984 | locus YDL074C, strain BRE1, stronger effect = lower value 1.01 | locus YDL101C, strain DUN1, stronger effect = lower value 1.02 | locus YDL134C, strain PPH21, stronger effect = lower value 0.962 | locus YDL185W, strain tfp1, stronger effect = lower value 1.02 | locus YDL192W, strain arf1, stronger effect = lower value 1.01 | locus YDR001C, strain nth1, stronger effect = lower value 0.968 | locus YDR069C, strain doa4, stronger effect = lower value 0.99 | locus YDR101C, strain arx1, stronger effect = lower value 1 | locus YDR137W, strain rgp1, stronger effect = lower value 0.89 | locus YDR159W, strain sac3, stronger effect = lower value 0.991 | locus YDR162C, strain NBP2, stronger effect = lower value 0.994 | locus YDR195W, strain ref2 0.975 | locus YDR297W, strain sur2, stronger effect = lower value 0.975 | locus YDR318W, strain mcm21, stronger effect = lower value 1.01 | locus YDR334W, strain swr1, stronger effect = lower value 0.959 | locus YDR335W, strain msn5, stronger effect = lower value 0.979 | locus YDR388W, stronger effect = lower value 1.01 | locus YDR392W, strain spt3, stronger effect = lower value 0.974 | locus YDR502C, strain sam2, stronger effect = lower value 0.997 | locus YEL003W, strain gim4, stronger effect = lower value 0.968 | locus YEL037C, strain rad23, stronger effect = lower value 0.986 | locus YEL061C, strain CIN8 (second series), stronger effect = lower value 0.955 | locus YEL061C, strain CIN8, stronger effect = lower value 1 | locus YER015W, strain faa2, stronger effect = lower value 0.975 | locus YER016W, strain bim1, stronger effect = lower value 0.995 | locus YER110C, stronger effect = lower value 1.02 | locus YER111C, strain swi4, stronger effect = lower value 0.972 | locus YER155C, strain BEM2 (second series), stronger effect = lower value 0.977 | locus YER155C, strain BEM2, stronger effect = lower value 1 | locus YER167W, strain BCK2, stronger effect = lower value 1 | locus YFR010W, strain ubp6, stronger effect = lower value 0.986 | locus YGL078C, strain dbp3, stronger effect = lower value 1.01 | locus YGL086W, strain mad1, stronger effect = lower value 0.984 | locus YGL167C, strain pmr1, stronger effect = lower value 0.982 | locus YGL173C, strain kem1, stronger effect = lower value 1 | locus YGL227W, strain vid30, stronger effect = lower value 0.969 | locus YGL240W, strain doc1, stronger effect = lower value 0.969 | locus YGL248W, strain PDE1, stronger effect = lower value 0.995 | locus YGL253W, strain hxk2, stronger effect = lower value 0.987 | locus YGR135W, strain pre9, stronger effect = lower value 1.03 | locus YGR229C, strain SMI1, stronger effect = lower value 1.01 | locus YGR252W, strain gcn5, stronger effect = lower value 1.05 | locus YHR013C, strain ard1, stronger effect = lower value 0.967 | locus YHR027C, strain rpn1, stronger effect = lower value 0.983 | locus YHR030C, strain SLT2, stronger effect = lower value 1 and 0.961 | locus YHR079C, strain IRE1 (second series), stronger effect = lower value 1.01 | locus YHR079C, strain IRE1, stronger effect = lower value 0.966 | locus YHR094C, strain hxt1, stronger effect = lower value 1.01 | locus YHR129C, strain ARP1, stronger effect = lower value 0.992 | locus YHR142W, strain chs7, stronger effect = lower value 0.98 | locus YHR200W, strain rpn10, stronger effect = lower value 1.01 | locus YIL066C, strain RNR3, stronger effect = lower value 1 | locus YIL073C, strain SPO22, stronger effect = lower value 1.05 | locus YIL125W, strain kgd1, stronger effect = lower value 1.01 | locus YIR030C, strain dcg1, stronger effect = lower value 1.03 | locus YJL092W, strain hpr5, stronger effect = lower value 0.954 | locus YJL095W, strain BCK1 (second series), stronger effect = lower value 0.973 | locus YJL095W, strain BCK1, stronger effect = lower value 1.02 and 0.973 | locus YJL115W, strain asf1, stronger effect = lower value 0.945 | locus YJL129C, strain trk1, stronger effect = lower value 0.954 | locus YJL134W, strain LCB3, stronger effect = lower value 1 | locus YJL154C, strain vps35, stronger effect = lower value 0.97 | locus YJL164C, strain tpk1, stronger effect = lower value 0.97 | locus YJL166W, strain qcr8, stronger effect = lower value 0.981 | locus YJL168C, strain set2, stronger effect = lower value 1.01 | locus YJL187C, strain SWE1 (second series), stronger effect = lower value 1 | locus YJL187C, strain SWE1, stronger effect = lower value 0.989
